Screens from PubChem.
Hits are enriched below; roughly 3.6% of the tested compounds scored in any of these assays.
TGFb inhibitor: inhibitors of TGF-b signaling. HepG2 CAGA-GFP TGF-b/SMAD3 reporter, GFP fluorescence, 18 h; TGF-beta stimulated, 500 pg/mL final. Potency, µM (titrated, usually from 46.1 µM), actives largely listed as inhibitors. hit rate 1.2% among 410,000. AID 588855; note: nearly all actives have a fitted effect of over 65% in size
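HEPG2 CAGA-GFP, 1000 cells/well; 2 h settle, 37 C; cpd via pin tool; TGF-b 500 pg/mL final; 18 h, 37 C; GFP imaging ex488/em500-530; %Activity normalised to -TGF-b and +DMSO controls; CRC fit, curve class.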
Nrf2 ARE act: activators of Nrf2 (ARE) signaling; hit rate 0.31% among 410,000; AID 624171; AREc32 ARE-luciferase reporter (MCF7-derived line), luminescence, 24 h; Potency, µM (titrated, usually from 46.1 µM), most hits filed as activators; note: nearly all actives have a fitted effect of over 65% in size
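Cells of the AREc32 ARE-luciferase line are plated in OPTI-MEM containing 5% FBS and left overnight at 37 deg C. Compounds are pinned in, incubation continues 24 hr, and firefly luciferase signal is then measured.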
A549 tox: kills or reduces viability of A549 cells in Nrf2 counter-screen. A549 ARE-Fluc cells, CellTiter-Fluor viability, 18-24 h. AID 504648. hit rate 0.16% among 390,000. Potency, µM (highest dose often 46 µM), most hits filed as inhibitors
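A549 ARE_Fluc cells in 5% FBS OPTI-MEM were exposed to compounds in concentration-response for 18-24 h at 37 deg C. Viability was read by CellTiter-Fluor fluorescence (Ex 405/Em 525) after 30 min, before the luciferase read.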
HepG2 tox: HepG2 cytotoxicity, counter-screen for TGF-b inhibitors; HepG2 CAGA-GFP viability, ATP luminescence, 18 h; Potency, µM (titrated, usually from 46.1 µM), most hits filed as cytotoxic; hit rate 0.76% among 410,000; AID 588856
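CellTiter-Glo luminescence gave cytotoxicity after 18 hours at 37 degrees C. The cells were HepG2 CAGA-GFP in 1% FBS DMEM, stimulated with 500 pg/mL TGF-beta after compound addition. %Activity was normalised to no-cell wells (complete cell-killing) and DMSO (no toxicity), and curves were fitted and classified.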
Nrf2 inh: Nrf2 pathway inhibition. A549 ARE-Fluc reporter, luciferase luminescence, 18-24 h. Potency, µM (doses to about 46 µM), usual class: inhibitors. hit rate 2.1% among 360,000. AID 504444; note: nearly all actives have a fitted effect of over 60% in size
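In this cell-based qHTS, ARE-driven firefly luciferase in A549 cells reports Nrf2 activity; the luminescent signal after BugLite lysis is the measured value, with a prior CellTiter-Fluor read for cell health.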
Numbers stand for hits; - = inactive; ? = inconclusive; . = not tested or not shown; ! = a repeat was not active; [ ] = another dose, or the depositor's remark. Calls come from the whole dose curve; as a rule, active = well fitted curve in the direction sought with a large enough effect; inconclusive = small, poorly fitted or top-dose-only effect, or another doubt; inactive = no such curve, though single readings can be large; an effect the other way counts as inactive or inconclusive.

SMILES	TGFb inhibitor	Nrf2 ARE act	A549 tox	HepG2 tox	Nrf2 inh
O=C1NC[C@H](c2ccccc2)OC(=O)[C@H](Cc2ccc(F)cc2)C/C=C\C[C@@H]1CC(=O)N(CCO)Cc1ccccc1	?	-	-	-	?
CCOC(=O)N1CCN(C(=O)c2ccc3nc(SCc4ccc(F)cc4)n(C)c3c2)CC1	-	-	-	-	16.4µM
COc1ccc(-c2nc(SCC(=O)NC3CCCC3)c(-c3ccc(F)cc3)[nH]2)cc1	11µM	-	-	-	16µM
COc1ccccc1NS(=O)(=O)c1cc(C(=O)NC2CCN(Cc3ccccc3)CC2)ccc1C	?	-	?	-	5.8µM
Nc1ncnc2c1C(c1ccccc1)c1c(ccc3ccccc13)O2 (stereo unspecified)	?	-	?	-	18.4µM!
COc1ccccc1-c1ccc2c(c1)C(C)(Cc1ccccc1C#N)C(=O)N2 (stereo unspecified)	?	-	.	-	.
CN(Cc1ccc(F)cc1)C(=O)c1cccc(S(=O)(=O)N2CCN(c3ccc(F)cc3)CC2)c1	?	-	-	-	18µM
O=C1Nc2ccccc2C1(O)Cc1ccncc1 (stereo unspecified)	-	-	-	-	.
Cc1ccc(NC(=O)CN2C(=O)CCn3nc(-c4cccn4C)cc32)cc1	-	-	-	-	.
COCCCNC(=O)c1nn(C)c2c1CS(=O)(=O)c1ccccc1-2	-	-	-	-	-
COCCNC(=O)C1(C)CCCN(CCC(=O)c2ccc(Br)cc2)C1 (stereo unspecified)	16µM	?	.	13µM	.
CCOc1ccccc1CN1CCN(Cc2nc3ccccc3s2)CC1CCO (stereo unspecified)	-	-	-	-	-
COc1ccc(N2CC(C(=O)Nc3cc(C)on3)CC2=O)cc1 (stereo unspecified)	?	-	-	-	-
CSC(SC)=C(C#N)C(=O)c1ccccc1	?	-	?	-	-
CC12CCC(C/C1=N/O)C2(C)C (stereo unspecified)	-	-	-	-	-
COc1cccc(CC(=O)OC(C)C(=O)NCc2ccc3c(c2)OCO3)c1 (stereo unspecified)	-	-	-	-	-
NC(=O)CC(NC(=O)Cc1cccc2ccccc12)c1ccc(N2CCN(c3ccccc3)CC2)c([N+](=O)[O-])c1 (stereo unspecified)	-	-	-	-	-
CCOC(=O)c1ccc(NC(=O)Nc2cc3c(cc2N2CCCC2)n(C)c(=O)n3C)cc1	?	-	-	-	?
COc1ccccc1-c1cnc(C(O)c2cc(Cl)cc(Cl)c2)[nH]1 (stereo unspecified)	11.2µM	-	.	-	.
O=C(NCC1CCN(Cc2ccc(F)cc2)CC1)c1cc2ccc3cccnc3c2[nH]1	16µM	-	-	18µM	?
Cc1ccc(S(=O)(=O)/N=C2\C(=O)c3ccccc3C([O-])=C2n2cc[n+](CCC(C)C)c2)cc1	3.98µM	-	-	7.08µM	?
O=C(CN1C(=O)COc2ccccc21)N1CCc2ccccc2C1	-	-	-	-	?
COc1ccc(Cl)cc1S(=O)(=O)Nc1ccc2c(c1)n(C)c(=O)n2C	-	-	-	20µM!	?
Cc1ccn2cc(CCNC(=O)C3CCCCC3)nc2c1	-	-	-	-	-
C=CCNc1nc(C(=O)OCC(=O)c2ccc(C)c([N+](=O)[O-])c2)cs1	-	-	-	-	-
SMILES	TGFb inhibitor	Nrf2 ARE act	A549 tox	HepG2 tox	Nrf2 inh
COc1cccc(Nc2ncccc2C(=O)Nc2ccccc2)c1	-	-	?	-	21µM
COc1ccc(N(Cc2cc3ccc(C)cc3[nH]c2=O)C(=O)c2ccco2)cc1	-	-	-	-	-
O=S(=O)(Nc1ccc(O)c2ccccc12)c1ccc(F)cc1	?	-	-	5µM	-
COc1ccc([C@H]2CC(=O)C=C(c3ccc(C)c(F)c3)C2)cc1	?	-	-	-	-
COc1ccc(N(C(=O)CCl)C(C(=O)NCCc2ccccc2)c2cccs2)cc1 (stereo unspecified)	?	?	-	15.8µM	-
Cc1cc(N2CCN(C)CC2)nc2ccc(NC(=O)Nc3ccccc3)cc12	?	-	?	12.6µM	?
Nc1cc2nc3ccccc3oc-2cc1=O	?	-	?	4.47µM	?
CCc1ccc(C2c3[nH]c4ccccc4c3CCN2C(=O)CNC(N)=O)cc1 (stereo unspecified)	-	-	-	-	-
O=C(NCC(c1cccnc1)N1CCc2ccccc21)c1cccc(Br)c1 (stereo unspecified)	?	-	-	-	16.4µM
O=C(CSc1nc(-c2ccc(F)cc2)[nH]c1-c1ccc(F)cc1)Nc1ccc2c(c1)OCO2	7.1µM	-	?	-	16µM
Cc1cc(C)c2nc(C(F)(F)F)nc(N3CC(C)OC(C)C3)c2c1 (stereo unspecified)	-	-	-	-	-
O=C(Nc1cccc(-c2nnc(-c3ccco3)o2)c1)C(c1ccccc1)c1ccccc1	-	-	-	-	21µM
CN(C)c1cccc(C(=O)NNC(=O)NC2CCCCC2)c1	-	-	-	-	-
CCCc1cnc(NCCNCC(O)COc2ccc(Cl)c(Cl)c2)nc1 (stereo unspecified)	?	-	-	20µM	-
C/C(=N\OCC(=O)Nc1ccc(F)c(F)c1F)c1cc2ccccc2o1	-	-	-	-	-
O=C(N/C(=C/c1ccccc1)C(=O)N1CCOCC1)c1ccc([N+](=O)[O-])cc1	-	-	-	-	-
CCOc1ccccc1CNC(=O)CCCN1C(=O)COc2ccc(C)cc21	.	-	-	-	-
C=C1C(=O)[C@]23C[C@H]1CCC2[C@]1(C)CCC[C@@](C)(C(=O)O)C1C[C@@H]3O (stereo partly specified)	2.5µM	?	.	-	.
Cc1ccccc1C(=O)NCCc1csc(-c2ccc(C(F)(F)F)cc2)n1	-	-	-	-	.
COc1cccc(Oc2nnnn2-c2ccccc2)c1	-	-	-	-	?
O=C1CCCN2N=C(SCC(=O)Nc3cccc(C(F)(F)F)c3)SC2=N1	-	-	-	-	16µM
CCOC(=O)C1(Cc2ccccc2C)CCCN(C(=O)CCC(=O)OC)C1 (stereo unspecified)	-	-	-	-	-
COCCCn1c(=O)c2ccccc2n(CC(=O)NC2CCCC2)c1=O	-	-	-	-	-
CCN(CC)C(=O)c1ccc2c(=O)n(Cc3ccc4c(c3)OCO4)c(=S)[nH]c2c1	?	-	-	-	?
CCCSc1nnc(-c2c[nH]c3ccccc23)n1C	-	-	?	-	-
SMILES	TGFb inhibitor	Nrf2 ARE act	A549 tox	HepG2 tox	Nrf2 inh
CCOC(=O)c1ccc(N2C(=O)c3[nH]nc(-c4ccc(OC)cc4)c3C2c2cccc(O)c2)cc1 (stereo unspecified)	16µM	-	-	10µM	?
CCOc1ccc(S(=O)(=O)NCCC(=O)N2CC(C)CC(C)C2)cc1 (stereo unspecified)	-	-	-	-	-
COc1ccc(C(=O)NNC(=O)CCc2nc3ccccc3c(=O)[nH]2)cc1	-	-	-	-	?
C=C/C(C)=C/CC1C(=C)CCC2C(C)(C(=O)O)CCCC12C (stereo unspecified)	-	-	-	-	-
CC(=O)c1c(C)[nH]c(C(=O)Nc2cccc(C(F)(F)F)c2)c1C	?	-	?	-	21µM
COc1cccc(C(=O)Nc2nnc(C3CCCO3)s2)c1 (stereo unspecified)	-	-	-	-	?
Cc1c(NC(=O)c2cc(-c3ccc(Cl)c(Cl)c3)on2)c(=O)n(-c2ccccc2)n1C	-	-	-	-	?
